Experimental findings from PubChem BioAssay (NCI) are described below.

The panel holds about 83,000 compounds, 20% with a hit somewhere; the sample as a whole holds those more often.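 48-hour exposure, single concentration, 96-well plates; percent growth endpoint where 0 means no net growth. Active: below 10.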 Values without a mark were called inactive. Activity calls are given as the source filed them.

The assay has as its system HL-60(TB) leukemia. Put plainly: NCI-60 one-dose screen, 48 h (100 = growth as untreated, 0 = no growth, -100 = all killed). To be noted: 10 µM unless noted.
As for `C[C@H](NC(=O)c1ccc2c(-c3ccc(C(F)(F)F)cc3)cccc2c1)c1ccccn1`, the growth was 23%.
With `COc1ccc2[nH]cc(-c3cc(N)n4nc(-c5cn(C)c6ccccc56)cc4n3)c2c1` the figure was -40.7% (active).
In the case of `COc1cc2oc(-c3cccc(NC(=O)[C@H](Cc4ccccc4)NC(=O)OC(C)(C)C)c3)cc(=O)c2c(OC)c1OC`, the growth is 22.9%.
The figure for `COc1ccc(/C=C/c2nc3ccccc3n3c(-c4ccc(Cl)cc4)nnc23)cc1` is 71.8%; for `Cc1nc2c(cnn2-c2ccccc2)c(=O)n1-c1ccc(NC(=O)c2ccc(F)cc2)cc1` it is 42.5%.
